Laboratory results as given in article PMC4336329 (PLoS ONE, 2015).
Among all 310,000 compounds or so, about 14,000 (4.5%) showed an effect of 50% or more. Effects have a minus sign here. The list comes from a sample in which strong results are over-represented; it also holds similar structures and randomly drawn compounds.

biological target: human ether-à-go-go-related gene (hERG) potassium channel (human, UniProt Q12809); assay: primary screen, population patch clamp on CHO cells stably expressing hERG; higher = less effect of the substance
Sequence (Q12809 whole entry, looked up): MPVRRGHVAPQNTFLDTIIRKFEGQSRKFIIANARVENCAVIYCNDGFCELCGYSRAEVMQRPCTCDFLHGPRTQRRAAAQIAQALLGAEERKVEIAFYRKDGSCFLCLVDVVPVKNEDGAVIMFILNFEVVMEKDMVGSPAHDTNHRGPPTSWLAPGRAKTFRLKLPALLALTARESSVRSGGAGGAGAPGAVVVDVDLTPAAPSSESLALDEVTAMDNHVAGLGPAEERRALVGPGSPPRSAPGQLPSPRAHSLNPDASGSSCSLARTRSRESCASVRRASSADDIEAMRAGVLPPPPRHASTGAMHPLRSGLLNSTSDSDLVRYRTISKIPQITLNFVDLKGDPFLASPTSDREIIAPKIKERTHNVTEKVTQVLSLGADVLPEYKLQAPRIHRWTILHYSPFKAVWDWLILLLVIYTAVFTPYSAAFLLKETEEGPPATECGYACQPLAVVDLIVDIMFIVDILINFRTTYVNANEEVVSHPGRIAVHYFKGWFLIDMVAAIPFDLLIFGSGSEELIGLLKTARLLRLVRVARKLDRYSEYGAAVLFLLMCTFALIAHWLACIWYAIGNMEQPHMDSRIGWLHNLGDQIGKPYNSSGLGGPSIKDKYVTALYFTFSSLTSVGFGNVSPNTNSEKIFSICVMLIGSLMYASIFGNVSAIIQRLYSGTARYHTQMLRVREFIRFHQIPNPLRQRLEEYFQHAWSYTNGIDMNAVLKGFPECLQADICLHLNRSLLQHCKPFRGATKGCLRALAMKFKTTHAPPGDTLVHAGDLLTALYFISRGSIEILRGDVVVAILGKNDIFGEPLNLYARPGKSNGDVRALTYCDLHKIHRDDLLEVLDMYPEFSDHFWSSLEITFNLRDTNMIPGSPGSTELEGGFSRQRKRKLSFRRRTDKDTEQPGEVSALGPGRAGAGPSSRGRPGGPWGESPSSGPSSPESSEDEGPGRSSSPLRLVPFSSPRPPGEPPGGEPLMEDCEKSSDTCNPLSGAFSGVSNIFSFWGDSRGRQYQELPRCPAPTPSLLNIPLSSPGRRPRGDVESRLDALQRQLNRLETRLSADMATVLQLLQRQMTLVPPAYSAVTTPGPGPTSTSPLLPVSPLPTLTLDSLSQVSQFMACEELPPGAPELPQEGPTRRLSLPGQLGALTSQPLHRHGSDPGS
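Also: peak tail current of the secondary pulse compared with the same well before compound.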

Structure (SMILES)	hERG current change (%, negative = inhibition) at 10uM
O=C(C[n+]1cnn(CC(=O)c2ccc(Cl)cc2Cl)c1)c1ccc([N+](=O)[O-])cc1.[Br-]	-73.3%
Cc1ccc(C(c2nnnn2CCc2ccccc2)N2CCC(C)CC2)cc1.Cl (stereo not drawn)	13.8%
C/C(=N\NC(=O)CN1CCN(S(=O)(=O)c2ccc(C)cc2)CC1)c1ccncc1	-77.1%
Fc1ccc(N2CCN(c3nc(-c4ccco4)cc(C(F)(F)F)n3)CC2)cc1	15.2%
O=C(NC1CC1)C1=C[C@H](c2ccc(C(F)(F)F)cc2)C[C@H](OCc2ccc(CO)cc2)O1	-42.7%
CN(CC(=O)Nc1ccc(Cl)c(C(F)(F)F)c1)C(=O)C1CCC1	-14.8%
CSc1nnc2n(C)c3c(c(=O)n12)C1(CCCC1)Cc1ccccc1-3	2.33%
NC(=O)[C@@H]1CCCN1Cc1nc(Cc2cccc(C(F)(F)F)c2)no1	8.45%
CCOc1ccc(C2NCCc3cc(OC)c(OC)cc32)cc1OC (stereo not drawn)	12.3%
O=C(NCc1nc2ccccc2[nH]1)C1=C[C@@H](c2ccccc2)C[C@@H](OCc2ccc(CO)cc2)O1	-64.9%
O=C(COC(=O)/C=C/c1cccc(F)c1)Nc1ccc2[nH]c(=O)[nH]c2c1	9.96%
CCOC(=O)C1CCN(C(=O)Cn2nc(CC)n3cccc3c2=O)CC1	-0.254%
O=C(O)C(=O)O.O=C(c1ccccc1)N1CCN(C2CCCCC2)CC1	-31.9%
Cl.c1coc(CNc2ncnc3ccccc23)c1	2.88%
O=C(Cn1[nH]c(=O)c2ccccc2c1=O)OCC(=O)c1ccccc1Cl	-0.463%
Cc1ccc(S(=O)(=O)N2CCCCC2)cc1NC(=O)c1ccc2c(=O)n3c(nc2c1)CCCCC3	-64.1%
COc1ccccc1CCCNC(=O)C1CCC(=O)N(CCc2cccc(F)c2)C1 (stereo not drawn)	-19.1%
Cc1occc1C(=O)/C(C#N)=C/c1ccc(O)c(Br)c1	6.16%
COCCNc1c(-c2cc3ccc(C)c(C)c3[nH]c2=O)nc2ccccn12	-74.9%
O=C(Nc1cccc2oc(=O)ccc12)c1ccc([N+](=O)[O-])cc1[N+](=O)[O-]	-59.9%
O=C1CCC2S/C(=C/Nc3ccc(C(F)(F)F)cc3)C(=O)N12 (stereo not drawn)	-52.2%
c1cc2c(cc1C1=NNC(=NC3CC3)SC1)OCCO2	16.8%
Cc1cc(CNC(=O)c2cccc([N+](=O)[O-])c2)c2ccccc2n1	6.72%

Structure (SMILES)	hERG current change (%, negative = inhibition) at 10uM
CCC(NC(=O)c1ccccc1O)c1ccccc1 (stereo not drawn)	-33.3%
O=C(c1cccc(Cl)c1)C1CCCN(Cc2cccc3cnccc23)C1 (stereo not drawn)	-32.7%
CC(=O)c1ccc(N2CCN(C(=O)C3CCCN3S(=O)(=O)c3cccc4nsnc34)CC2)cc1 (stereo not drawn)	-1.72%
O=C(Nc1ccc2c(c1)OCO2)C1CC(c2ccccc2Cl)=NO1 (stereo not drawn)	-12.7%
N#Cc1c(SCC(=O)N2CCCCC2)nsc1SCC(=O)N1CCCCC1	16.5%
COc1ccccc1N(CC(=O)NCCSCc1ccccc1)S(C)(=O)=O	4.03%
Cc1cc(-c2nnc3n2N=C(c2ccc(F)cc2)CS3)n[nH]1	-60.3%
Cc1ccc(C(=O)CN(CCCC(N)=O)S(=O)(=O)c2ccc([N+](=O)[O-])cc2)cc1	-66.7%
Cc1cc(/C=C2/SC(=O)N(CC(=O)N3CCCC3)C2=O)c(C)n1C	-5.16%
Cc1[nH]n(-c2ccccc2)c(=O)c1N=Nc1ccc(C(=O)O)cc1	25.7%
CN(CC(=O)NCc1ccncc1)S(=O)(=O)c1ccc(F)cc1	-0.77%
Cc1ccc2oc(C(=O)N(C)Cc3ccon3)c(C)c2c1	4.23%
Cc1cc2cc(CCNC(=O)c3ccc(S(=O)(=O)N4CCOCC4)cc3)c(=O)[nH]c2cc1C	6.3%
Cc1cc(C)n(C(=O)C2CCCN2S(=O)(=O)c2ccc(Cl)cc2)n1 (stereo not drawn)	-7.48%
CCC1CCCCN1c1nc2c(C=O)c(C)nn2c2ccccc12 (stereo not drawn)	-12%
O=C(Nc1cc(Cl)cc(Cl)c1)C1CCC(=O)N1Cc1ccccc1Cl (stereo not drawn)	8.65%
CCN1CCN(c2c(Cl)cccc2NC(=O)c2ccc3nsnc3c2)CC1	-49.5%
O=C(CCc1ccc(S(=O)(=O)N2CCOCC2)cc1)N/N=C/c1ccc(O)c(O)c1O	18.9%
c1ccc(-c2cn(C[C@H]3CC[C@@H]([C@@H]4CC[C@H](Cn5cc(-c6ccccc6)nn5)O4)O3)nn2)cc1	-23.8%
CN(C)C(C)(C)/C=C/C(O)(c1ccccc1)c1ccccc1	-36.6%
O=C(CSc1nnc(-c2ccc(O)cc2)n1Cc1ccco1)c1cccs1	-14.9%
CCc1ccc2nc(N3CCC(C(=O)N4CCC5(CC4)OCCO5)CC3)sc2c1	-42.5%
COC(=O)c1ccc(C)c(NC(=O)c2ccc(CN3CCc4ccccc4C3)cc2)c1	6.57%

Structure (SMILES)	hERG current change (%, negative = inhibition) at 10uM
C=CCn1c(SCc2nc3c(c(=O)[nH]c(=O)n3CCCC)n2CCC)nnc1-c1ccccc1	-60.5%
Cc1cc2ncn(CC(C)C)c2cc1C	-3.79%
CCOc1ccc(/C=C/c2[nH]c(=O)[nH]c(=O)c2[N+](=O)[O-])cc1	8.01%
CN(C(=O)C1CCCN(c2ncnc3c2nc2n3CCCCC2)C1)c1cccc(Cl)c1 (stereo not drawn)	-45.9%
O=C(O)c1ccccc1N1C(=O)C2C3c4ccccc4C(Br)(c4ccccc43)C2C1=O (stereo not drawn)	18.4%
Fc1ccccc1C1c2[nH]c3ccccc3c2CCN1CCCn1cccn1 (stereo not drawn)	-46.4%
Cc1ccc(NS(=O)(=O)c2cccc(C(=O)NCc3ccccn3)c2)cc1	-68.5%
COc1ccc(CN2CCC(Oc3ccc(C(=O)N4CCCCC4)cc3)CC2)cc1C	-45.7%
Cc1ccccc1N(CC(=O)NC1CCCC1)C(=O)CS(=O)CC(=O)Nc1ccc2c(c1)OCO2 (stereo not drawn)	-8.74%
O=C(CSc1nc2ccccc2s1)NCC1CCCO1 (stereo not drawn)	7.82%
COc1cc(C(=S)N2CCC(Cc3ccccc3)CC2)ccc1OCC(N)=O	-46.8%
O=C(NC(=S)Nc1ccccc1N1CCN(C(=O)c2ccccc2)CC1)c1cccs1	9.73%
O=C(COC(=O)c1ccc(Br)o1)NCc1cccs1	-4.11%
Cc1ccc(-n2nc3c(=O)n(CCCC(=O)NCc4ccc(F)cc4)nc(C)c3c2C)cc1	-76.5%
CCOC(=O)C(C)Sc1nc2c(c(=O)[nH]c(=O)n2C)n1Cc1ccc(Cl)cc1 (stereo not drawn)	-75%
COc1cccc(-c2nnc(SCC(=O)Nc3ccc(OC)c(OC)c3)n2N)c1	14.3%
CC(C)(C)c1ccc(OCCCCCCN2CCNCC2)cc1	-0.393%
CCN(CC)c1ccc(NC(=O)COC(=O)COc2ccccc2[N+](=O)[O-])cc1	3.42%
N#Cc1c(C(F)(F)F)cc(-c2ccc(F)cc2)nc1SCC(=O)O	6.06%
COc1cccc(SCC2CSc3nc4ccccc4c(=O)n32)c1 (stereo not drawn)	-22.3%
CCc1cc2c(NCCN3CCCCC3)ncnc2s1.Cl	-71.9%
Cn1cnc(S(=O)(=O)N2CCN(C(c3ccc(F)cc3)c3ccc(F)cc3)CC2)c1	-7.05%
Cc1nonc1C(=O)N1CCCC(N2CCN(c3ccc(F)cc3)CC2)C1 (stereo not drawn)	-51.8%

Structure (SMILES)	hERG current change (%, negative = inhibition) at 10uM
Cc1cc(S(=O)(=O)N2CCCC(N(C)CCc3ccccn3)C2)c(C)s1 (stereo not drawn)	-46.6%
CCN1CCN(Cc2nc3cc(NC(=O)COc4ccc([N+](=O)[O-])cc4)ccc3n2C)CC1	-18.7%
CCCCN(C)C(=O)C1CCN(CCCc2ccccc2)CC1.O=C(O)C(=O)O	-73.4%
CC1Cc2ccccc2N1C(=S)NC(=O)c1ccco1 (stereo not drawn)	16.2%
CCOC(=O)N1CCN(CC(=O)Nc2ccc(OC)cc2)CC1	-15.2%
COc1cc(C2C(C(=O)c3ccco3)=C(O)C(=O)N2CC2CCCO2)ccc1O (stereo not drawn)	2.25%
Cc1ccc(Cn2c(SCCN3CCCCC3)nc3c2c(=O)[nH]c(=O)n3C)cc1	-74.1%
COc1cccc2c(=O)c(C(=O)O)c[nH]c12	-0.514%
COc1ccc(OC)c(-c2csc(NC(=O)C3c4ccccc4Oc4ccccc43)n2)c1	-5.7%
Cc1cc2ccccc2c(=O)n1CC(=O)NCCC1=CCCCC1	8.01%
O=C(C1CCCN(S(=O)(=O)c2cccs2)C1)N1CCN(C2CCCCC2)CC1 (stereo not drawn)	-24.6%
Cc1c(Cl)cccc1NC(=S)NC(=O)c1cncc(Br)c1	17.6%
COc1ccc(/C=N/NC(=O)c2ccncc2)cc1CN1CCN(c2ccc(F)cc2)CC1	-77%
Br.O=C(CN1CCSC1=NCc1ccccc1)c1ccccc1	-23.5%
Cc1ccc(C(=O)N/C(=C\c2ccc(-c3cccc([N+](=O)[O-])c3)o2)C(=O)NCCCN(C)C)cc1	-67.6%
CCOC(=O)c1c(C)[nH]c(C(=O)N/N=C/c2cc([N+](=O)[O-])ccc2O)c1C	33.7%
Cc1ccc(C(=O)NC(=S)NNC(=O)COc2ccccc2C)cc1	15.3%
CN(CCC#N)C(=S)Nc1ccc(Oc2ccccc2)cc1	-28.6%
CNc1nc(SC(C)C(=O)Nc2ccc(Cl)c(Cl)c2)nc(N2CCOCC2)n1 (stereo not drawn)	19.6%
CC(C)[C@H](NC(=O)NC1CCCc2ccccc21)C(=O)O (stereo partly drawn)	-68.2%
CC1CCC2(CC1)NC(=O)N(CC(=O)NCc1cccs1)C2=O (stereo not drawn)	1.95%
